# The panel holds about 83,000 compounds, 20% with a hit somewhere; the sample as a whole holds those more often.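 For each line, cells grew in 96-well plates with the test compound present at a single concentration for 48 hours.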 Values without a mark were called inactive. Activity calls are given as the source filed them. How the source made its calls: active means growth percent below 10; inactive means the rest.
# Experiments:
# Assay in all cases: NCI-60 one-dose screen, 48 h (100 = growth as untreated, 0 = no growth, -100 = all killed)
# Details in all cases: 10 µM unless noted
# NCI-H23 lung = test system: NCI-H23 lung
# NCI-H226 lung = test system: NCI-H226 lung
# NCI-H322M lung = test system: NCI-H322M lung
# HOP-62 NSCLC = test system: HOP-62 NSCLC
# NCI-H460 lung = test system: NCI-H460 lung
# NCI-H522 lung = test system: NCI-H522 lung
# A549/ATCC NSCLC = test system: A549/ATCC NSCLC
# 786-0 renal = test system: 786-0 renal
# COLO 205 colon = test system: COLO 205 colon
# DU-145 prostate = test system: DU-145 prostate
# K-562 leukemia = test system: K-562 leukemia
# MALME-3M melanoma = test system: MALME-3M melanoma
# MDA-MB-231 breast = test system: MDA-MB-231 breast
# RXF 393 renal = test system: RXF 393 renal
# SF-268 CNS = test system: SF-268 CNS
# SF-295 CNS = test system: SF-295 CNS
# SF-539 CNS = test system: SF-539 CNS
# UACC-257 melanoma = test system: UACC-257 melanoma
# M14 melanoma = test system: M14 melanoma
SMILES,growth (NCI-H23 lung),growth (NCI-H226 lung),growth (NCI-H322M lung),growth (HOP-62 NSCLC),growth (NCI-H460 lung),growth (NCI-H522 lung),growth (A549/ATCC NSCLC),growth (786-0 renal),growth (COLO 205 colon),growth (DU-145 prostate),growth (K-562 leukemia),growth (MALME-3M melanoma),growth (MDA-MB-231 breast),growth (RXF 393 renal),growth (SF-268 CNS),growth (SF-295 CNS),growth (SF-539 CNS),growth (UACC-257 melanoma),growth (M14 melanoma)
COc1ccc(-n2c(SCc3nnc(NC(=O)c4ccc(Br)cc4)s3)nc3cc(OC)c(OC)cc3c2=O)cc1,92.5%,74%,85.5%,92.3%,93.5%,89.2%,102%,105%,104%,89.4%,100%,92.2%,87.9%,104%,86.4%,93.2%,92.9%,101%,92.5%
CC[C@@H](CO)Nc1ccc2ncc(C#Cc3cncc(C(=O)Nc4ccc(CN5CCN(C)CC5)c(C(F)(F)F)c4)c3)n2n1,-71.5% (active),-39.4% (active),-30.1% (active),-71.7% (active),-88.8% (active),-76.1% (active),-35.3% (active),-96.8% (active),-87.2% (active),-82.4% (active),0.898% (active),-82.2% (active),-58.3% (active),-96.2% (active),-60.4% (active),-84.7% (active),-82.1% (active),-84.8% (active),-92% (active)
CC[C@H](CO)Nc1ccc2ncc(C#Cc3cncc(C(=O)Nc4ccc(CN5CCN(C)CC5)c(C(F)(F)F)c4)c3)n2n1,-80.8% (active),-25.7% (active),-16.6% (active),-45% (active),-93% (active),-75.8% (active),-0.341% (active),-97.2% (active),-92.5% (active),-94.3% (active),0.0289% (active),-81.5% (active),-60.6% (active),-95.7% (active),-60.5% (active),-82.1% (active),-91.5% (active),-85.9% (active),-95.5% (active)
COc1ccc(C(=O)Nc2ncc(Cc3ccccc3Cl)s2)cc1,17.9%,31.7%,54.3%,39.2%,2.79% (active),-37.3% (active),24.3%,28.9%,-48.3% (active),18.2%,7.56% (active),57.1%,24.9%,-2.13% (active),43.3%,7.7% (active),2.11% (active),67%,15.5%
COc1ccc([C@@H]2[C@@H](O)C(=O)N2c2cc(OC)c(OC)c(OC)c2)cc1F,15.9%,36.9%,52.4%,28.3%,2.68% (active),-49.6% (active),20.2%,10%,-79.8% (active),12.3%,8.16% (active),64.1%,21.3%,24.9%,32%,5.85% (active),-0.902% (active),58.6%,3.94% (active)
C=CCn1c(SCC(=O)Nc2ccc(C(=O)/C=C/c3cc(OC)c(OC)c(OC)c3)cc2)nnc1-c1c[nH]c2ccccc12,-11% (active),-4.91% (active),53%,70.5%,3.42% (active),35.7%,34.7%,23.1%,73.1%,13.2%,3.04% (active),68.6%,23%,–,33.1%,68.1%,-16.2% (active),73%,–
CCNC(=O)N1CCc2cc(OC)c(OCCc3ccc(OC)cc3)cc2C1c1ccc([N+](=O)[O-])cc1C (stereo not given),21.2%,38%,45.4%,25.9%,2.37% (active),-8.41% (active),11.7%,18.2%,25.8%,20.7%,13.7%,63.8%,17.7%,-9.58% (active),32%,10.8%,9.83% (active),46.6%,23.4%
Cc1ccc(C(=O)NN2C(=O)/C(=C/C=C/c3ccco3)SC2=S)cc1,96.7%,96.1%,85.4%,105%,88.3%,83.5%,82.4%,106%,126%,103%,49.3%,93.9%,96.7%,131%,96.9%,102%,93.4%,91%,99.8%

# Reference: PubChem BioAssay (NCI)
